# Activity calls are given as the source filed them. How the source made its calls: active means hit-call score of the fitted dose curve at least 0.9, where 1 is the maximum; inactive means score below 0.9.
# Read-out: Ezrin (EZR), EZR (gene 7430)
# Experiment: LTEA_HepaRG_EZR: Life Technologies and Expression Analysis (LTEA) Assay for Ezrin (EZR) using HepaRG (AID 2283491)
# Conditions: mRNA level, 48 h; actives raise or lower the signal
# Protocol: It is a marker of Cellular remodeling.Data from the assay component LTEA_HepaRG_EZR was analyzed into 1 endpoint. This assay endpoint, LTEA_HepaRG_EZR, was analyzed with bidirectional fitting relative to DMSO as the negative control and baseline of activity. Using a type of inducible reporter, measures of mRNA induction for gain or loss-of-signal activity can be used to understand regulation of transcription factor activity. To generalize the intended target to other relatable targets, this assay endpoint is annotated to the membrane protein intended target family, where the subfamily is Cellular remodeling.
# A total of 1060 chemcials from the ToxCast library were tested in eight-point concentration-response experiments. Cell culture and cytotoxicity assays were conducted at Thermo Fisher Scientific's Custom Services facility (Madison, WI). A single lot of human HepaRG cells (Thermo Fisher Scientific, Frederick, MD) was used for the cell culture experiments. 96-well format collagen type I coated plates of human HepaRG cells were prepared using established methods. Briefly, cryopreserved HepaRG cells were thawed, plated at a density of approximately 100,000 cells/well in HepaRG Thaw, Plate, and General Purpose media (HPRG770, Thermo Fisher Scientific), and incubated for 48 hours. 0.5% DMSO was selected as vehicle control to balance the requisite need of DMSO in HepaRG cultures to maintain differentiation (for example, baseline metabolism, proportions of hepatocytes vs. cholangiocytes), while enabling further hepatic receptor pathway activation (for example, PXR and CAR) in response to chemical exposure. 48 hours after plating, the culture medium was replaced with HepaRG Serum-Free Incudtion Media. Cells were exposed to each test chemical in duplicate and maintained in CO2 incubators for another 48 hours. Chemical plates were thawed to room temperature and 200x concentrations of treatment groups were prepared. 8-point conentration-reponse curves were made with the highest exposure at 100 uM, followed by half-log dilutions, all in 0.5% DMSO. Each test plate contained variouse controls, induction positive controls (1mM phenobarbital), cytotoxicity positive controls ([…] aflatoxin B1), vehicle controls (0.5% DMSO), and total lysis controls (0.5% DMSO). Cell morphology images were taken using an Essen IncuCyte FLR automated microscope, with six 96-well plates imaged in about 24 minutes. Images were captured and exported and JPEG files. Spent culture media was transfered to black-well plates for the LDH assay, and remaining media was sorted at -80 C for later use. Cells were treated with RLT buffer and frozen until shipped for gene expression analysis. Total RNA was isolated from the cell suspension in 75 uL of Buffer RLT (Qiagen, Germantown, MD 20874) by Quintiles/Expression Analysis (Durham, NC) using a custom isolation procedure. Total RNA from each plate well was transferred to a preamplification plate. Fluidigm's 96.96 Dynamic ArrayTM (Fluidigm, Amsterdam, the Netherlands) technology was used for gene expression analyses by quantitative reverse transcription polymerase chain reaction (qRT-PCR, performed by Quintiles/Expression Analysis, Durham, NC)89. Standard TaqManTM Assays (Applied Biosystems/ThermoFisher Scientific, Foster City, CA) were used to assess the expression of 93 genes selected based on their selectivity and sensitivity to important hepatic receptors known to be modulated by environmental chemicals; importance in human hepatocyte functionality; and hepatotoxicity. Three "housekeeping" endogenous control genes were also included and used for normalization: actin beta (ACTB), Glyceraldehyde 3 phosphate dehydrogenase (GAPDH) and RNA Polymerase II Subunit A (POLR2A). qRT-PCR was conducted according to the manufacturer's protocol.
SMILES,outcome,AC50
CCN1CCC2(CC1)COc1cc3c(cc12)N(C(=O)c1ccc(-c2ccc(-c4nnc(C)o4)cc2C)cc1)CC3,inactive,–
O=C(O)C(F)(F)C(F)(F)C(F)(F)C(F)(F)C(F)(F)C(F)(F)C(F)(F)C(F)(F)C(F)(F)C(F)(F)F,inactive,–
COc1cc(-c2ccc(N)c(OC)c2)ccc1N,inactive,–
CC(C)(OO)c1ccccc1,inactive,–
O=[N+]([O-])c1ccc(O)c([N+](=O)[O-])c1,inactive,–
CCCCCCCCc1ccc(O)cc1,inactive,–
CCOP(=S)(OCC)Oc1nc(Cl)c(Cl)cc1Cl,inactive,–
Cn1sc(Cl)cc1=O,inactive,–
C[C@@H]1C[C@@H]([C@H](O)CC2CC(=O)NC(=O)C2)C(=O)[C@@H](C)C1,–,10.8 µM (active)
CCC(=O)C(CC(C)N(C)C)(c1ccccc1)c1ccccc1 (stereo unspecified),inactive,–
CCOP(=S)(OCC)SCSP(=S)(OCC)OCC,inactive,–
O=c1[nH]c(=O)[nH]c(=O)[nH]1,inactive,–
O=C(Nc1ccc2[nH]ccc2c1)c1cc2cc(F)ccc2n1Cc1cccc(F)c1,–,9.92 µM (active)
O=C(O)C(Cl)(Cl)Cl,inactive,–
CC(=O)[O][Hg][c]1ccccc1,inactive,–
C=C(C)C(=O)[O][Sn]([CH2]CCC)([CH2]CCC)[CH2]CCC,–,93.5 µM (active)

SMILES,outcome,AC50
ClC1(Cl)C2(Cl)C3(Cl)C4(Cl)C(Cl)(Cl)C5(Cl)C3(Cl)C1(Cl)C5(Cl)C24Cl (stereo unspecified),inactive,–
Oc1cccc2cccnc12,inactive,–
ClCC(Cl)CCl,inactive,–
CCC(C)(C)c1ccc(O)c(C(C)(C)CC)c1,inactive,–
NC(=O)O,inactive,–
CC(C)(C)CC(C)(C)c1ccc(O)cc1,inactive,–
C[C@]12CCC(=O)C[C@@H]1CC[C@@H]1[C@@H]2CC[C@]2(C)[C@@H](O)CC[C@@H]12,inactive,–
CN(C)N=O,inactive,–
O=C1C2(Cl)C3(Cl)C4(Cl)C(Cl)(Cl)C5(Cl)C3(Cl)C1(Cl)C5(Cl)C24Cl (stereo unspecified),–,91.3 µM (active)
CC12CC1(C)C(=O)N(c1cc(Cl)cc(Cl)c1)C2=O (stereo unspecified),inactive,–
O=C(O)C(F)(F)C(F)(F)C(F)(F)C(F)(F)C(F)(F)C(F)(F)F,inactive,–
CC(C)(c1ccccc1)c1ccc(O)c(C(C)(C)c2ccccc2)c1,inactive,–
Cc1ccccc1N,inactive,–
CC(C)(C)c1cc(O)ccc1O,inactive,–
C=CC(=O)OCCCCCC(C)C,inactive,–

# — PubChem BioAssay (EPA / NIEHS)
